Results filed as inconclusive are left out. Calls of active or inactive are those of the source. The call rests on the fitted dose curve.
Legend:
[1] = Primary qHTS for inhibitors of SARS-S pseudo-typed particle cell entry (AID 1479145); conditions: SARS-S pseudotyped particle cell entry, luciferase reporter; series mostly up to 57.1 µM; further: nearly all actives have a fitted effect of over 45% in size
[2] = Primary qHTS for Huh7 cytotoxicity: counterscreen for inhibitors of MERS-S pseudotyped particle cell entry (AID 1479147); conditions: cell viability read-out; series mostly up to 57.1 µM
[3] = Primary qHTS for inhibitors of MERS-S pseudo-typed particle cell entry (AID 1479149); conditions: MERS-S pseudotyped particle entry, luciferase; series mostly up to 57.1 µM; further: nearly all actives have a fitted effect of over 60% in size
[4] = Primary qHTS for Vero E6 cytotoxicity: counterscreen for inhibitors of SARS-S pseudo-typed particle cell entry (AID 1479150); conditions: cell viability; series mostly up to 57.1 µM
On the % scale 0 is the no-effect control and ±100 the full control effect.

Cc1cc(C)c(NC(=O)CN(CC(=O)O)CC(=O)O)c(C)c1Br
inactive: Potency [1] | Potency [2] | Potency [3] | Potency [4]

CCCCCCCCCCCCCCCC(=O)OCCC1CCN(CCCN2c3ccccc3Sc3ccc(S(=O)(=O)N(C)C)cc32)CC1
inactive: Potency [1] | Potency [2] | Potency [3] | Potency [4]

C#CCN[C@@H]1CCc2ccccc21
inactive: Potency [1] | Potency [2] | Potency [3] | Potency [4]

CCOC(=O)c1ccc(OCCN2C[C@H](O)[C@@H](O)[C@H](O)[C@H]2CO)cc1
inactive: Potency [1] | Potency [2] | Potency [3] | Potency [4]

COc1cnc(NS(=O)(=O)c2ccc(N)cc2)nc1
inactive: Potency [1] | Potency [2] | Potency [3] | Potency [4]

O=C(O)c1cccnc1
inactive: Potency [1] | Potency [2] | Potency [3] | Potency [4]

O=c1cc[nH]c(=O)[nH]1
inactive: Potency [1] | Potency [2] | Potency [3] | Potency [4]

Cc1cccc(C)c1NC(=O)c1cc(S(N)(=O)=O)c(Cl)cc1O
inactive: Potency [1] | Potency [2] | Potency [3] | Potency [4]

COc1ccc(O)cc1
inactive: Potency [1] | Potency [2] | Potency [3] | Potency [4]

CCCNC(C)C(=O)Nc1ccccc1C (centres undefined)
inactive: Potency [1] | Potency [2] | Potency [3] | Potency [4]

O=c1cc(O)c(Cl)c[nH]1
inactive: Potency [1] | Potency [2] | Potency [3] | Potency [4]

COc1cc(C(=O)NC2CCCNC2)cc(OC)c1OC (centres undefined)
inactive: Potency [1] | Potency [2] | Potency [3] | Potency [4]

C[C@]12C=CC(=O)C=C1CC[C@@H]1[C@@H]2[C@@H](O)C[C@@]2(C)[C@H]1CC[C@]2(O)C(=O)CO
inactive: Potency [1] | Potency [2] | Potency [3] | Potency [4]

C[C@@H](O)[C@H]1C(=O)N2C(C(=O)O)=C(SCCN=CN)C[C@H]12
inactive: Potency [1] | Potency [2] | Potency [3] | Potency [4]

C[C@@H]1C[C@H]2[C@@H]3C[C@H](F)C4=CC(=O)C=C[C@]4(C)[C@@]3(F)[C@@H](O)C[C@]2(C)[C@@]1(O)C(=O)CO
inactive: Potency [1] | Potency [2] | Potency [3] | Potency [4]

CC(=O)NCCCS(=O)(=O)O
inactive: Potency [1] | Potency [2] | Potency [3] | Potency [4]

CC1CCN(CCCC(=O)c2ccc(F)cc2)CC1
inactive: Potency [1] | Potency [2] | Potency [3] | Potency [4]

CCCc1c2oc(C(=O)O)cc(=O)c2cc2c(=O)cc(C(=O)O)n(CC)c12
inactive: Potency [1] | Potency [2] | Potency [3] | Potency [4]

NC(=O)NC1NC(=O)NC1=O (centres undefined)
inactive: Potency [1] | Potency [2] | Potency [3] | Potency [4]

CCOC(=O)O[C@]1(C(=O)OCCl)CC[C@H]2[C@@H]3CCC4=CC(=O)C=C[C@]4(C)[C@H]3[C@@H](O)C[C@@]21C
inactive: Potency [1] | Potency [2] | Potency [3] | Potency [4]

COC(=O)C(c1ccccc1)C1CCCCN1 (centres undefined)
inactive: Potency [1] | Potency [2] | Potency [3] | Potency [4]

O=C(O)c1ccccc1S
inactive: Potency [1] | Potency [2] | Potency [3] | Potency [4]

CC(=O)O[C@@H]1C(=O)O[C@@H]2[C@H]1OC(=O)[C@@H]2OC(C)=O
inactive: Potency [1] | Potency [2] | Potency [3] | Potency [4]

Cc1oc(=O)oc1COC(=O)[C@@H]1N2C(=O)[C@@H](NC(=O)[C@H](N)c3ccccc3)[C@H]2SC1(C)C
inactive: Potency [1] | Potency [2] | Potency [3] | Potency [4]

CC(=O)c1ccc(S(=O)(=O)NC(=O)NC2CCCCC2)cc1
inactive: Potency [1] | Potency [2] | Potency [3] | Potency [4]

CCC1(C)CC(=O)NC1=O (centres undefined)
inactive: Potency [1] | Potency [2] | Potency [3] | Potency [4]

CCCCCC[C@@H](CCC)C(=O)O
inactive: Potency [1] | Potency [2] | Potency [3] | Potency [4]

Cc1ccc(C(=O)C(=O)O)cc1C
inactive: Potency [1] | Potency [2] | Potency [3] | Potency [4]

CCOC(=O)c1ccccc1O
inactive: Potency [1] | Potency [2] | Potency [3] | Potency [4]

Cc1cc(NS(=O)(=O)c2ccc(N)cc2)nc(C)n1
inactive: Potency [1] | Potency [2] | Potency [3] | Potency [4]

COc1nccnc1NS(=O)(=O)c1ccc(N)cc1
inactive: Potency [1] | Potency [2] | Potency [3] | Potency [4]

O=C(c1ccccc1)C(O)c1ccccc1 (centres undefined)
inactive: Potency [1] | Potency [2] | Potency [3] | Potency [4]

CCOC(=O)[C@H](CCc1ccccc1)N[C@@H](C)C(=O)N1CCC[C@H]1C(=O)O
inactive: Potency [1] | Potency [2] | Potency [3] | Potency [4]

CO[C@@]1(NC(=O)CSCC#N)C(=O)N2C(C(=O)O)=C(CSc3nnnn3C)CS[C@@H]21
inactive: Potency [1] | Potency [2] | Potency [3] | Potency [4]

OC[C@H]1O[C@@H](n2cnc3c2NC=NC[C@H]3O)C[C@@H]1O
inactive: Potency [1] | Potency [2] | Potency [3] | Potency [4]

COc1cc(NS(=O)(=O)c2ccc(N)cc2)nc(C)n1
inactive: Potency [1] | Potency [2] | Potency [3] | Potency [4]

OC[C@@H](O)[C@@H](O[C@@H]1O[C@H](CO)[C@H](O)[C@H](O)[C@H]1O)[C@H](O)[C@@H](O)CO
inactive: Potency [1] | Potency [2] | Potency [3] | Potency [4]

CC(=O)Nc1c(I)c(NC(C)=O)c(I)c(C(=O)O)c1I
inactive: Potency [1] | Potency [2] | Potency [3] | Potency [4]

COc1cc2c3cc1Oc1cc(ccc1O)C[C@@H]1c4c(cc(OC)c(O)c4Oc4ccc(cc4)C[C@@H]3N(C)CC2)CC[N+]1(C)C
inactive: Potency [1] | Potency [2] | Potency [3] | Potency [4]

Oc1ccc(OCc2ccccc2)cc1
inactive: Potency [1] | Potency [2] | Potency [3] | Potency [4]

CN(C)CCOC(=O)C(c1ccccc1)C1(O)CCCC1 (centres undefined)
inactive: Potency [1] | Potency [2] | Potency [3] | Potency [4]

C=CCc1ccc(O)c(OC)c1
inactive: Potency [1] | Potency [2] | Potency [3] | Potency [4]

Cc1ccc(C(C)C)c(O)c1
inactive: Potency [1] | Potency [2] | Potency [3] | Potency [4]

NC(=O)c1ccccc1O
inactive: Potency [1] | Potency [2] | Potency [3] | Potency [4]

CC(=O)OC(C)C[N+](C)(C)C (centres undefined)
inactive: Potency [1] | Potency [2] | Potency [3] | Potency [4]

CC(=O)NC[C@H]1CN(c2ccc(N3CCOCC3)c(F)c2)C(=O)O1
inactive: Potency [1] | Potency [2] | Potency [3] | Potency [4]

O=C(Cn1ccnc1[N+](=O)[O-])NCc1ccccc1
inactive: Potency [1] | Potency [2] | Potency [3] | Potency [4]

CC(O)(P(=O)(O)O)P(=O)(O)O
inactive: Potency [1] | Potency [2] | Potency [3] | Potency [4]

O=C(Oc1ccccc1)c1ccccc1O
inactive: Potency [1] | Potency [2] | Potency [3] | Potency [4]

CCC[C@@]1(CCc2ccccc2)CC(O)=C([C@H](CC)c2cccc(NS(=O)(=O)c3ccc(C(F)(F)F)cn3)c2)C(=O)O1
inactive: Potency [1] | Potency [2] | Potency [3] | Potency [4]

CC(=O)OCC(=O)[C@@]1(O)[C@H](C)C[C@H]2[C@@H]3CCC4=CC(=O)C=C[C@]4(C)[C@@]3(F)[C@@H](O)C[C@@]21C
inactive: Potency [1] | Potency [2] | Potency [3] | Potency [4]

Nc1ccc(S(=O)(=O)Nc2ccc(Cl)nn2)cc1
inactive: Potency [1] | Potency [2] | Potency [3] | Potency [4]

COc1ccc2cc1Oc1cc3c(cc1OC)CC[N+](C)(C)[C@H]3Cc1ccc(cc1)Oc1c(OC)c(OC)cc3c1[C@@H](C2)[N+](C)(C)CC3
inactive: Potency [1] | Potency [2] | Potency [3] | Potency [4]

CNC[C@H](O)[C@@H](O)[C@H](O)[C@H](O)CO
inactive: Potency [1] | Potency [2] | Potency [3] | Potency [4]

Cc1onc(-c2ccccc2)c1-c1ccc(S(N)(=O)=O)cc1
inactive: Potency [1] | Potency [2] | Potency [3] | Potency [4]

CCCc1nc(C(C)(C)O)c(C(=O)OCc2oc(=O)oc2C)n1Cc1ccc(-c2ccccc2-c2nn[nH]n2)cc1
inactive: Potency [1] | Potency [2] | Potency [3] | Potency [4]

O=C(CO)[C@@H](O)[C@H](O)[C@@H](O)CO
inactive: Potency [1] | Potency [2] | Potency [3] | Potency [4]

Cc1cccc(C)c1NC(=O)CC12CCCN1CCC2
inactive: Potency [1] | Potency [2] | Potency [3] | Potency [4]

NC(=O)NC1N=C([O][Al])NC1=O (centres undefined)
inactive: Potency [1] | Potency [2] | Potency [3] | Potency [4]

CCOC(=O)/C=C(C)/C=C/C=C(C)/C=C/c1c(C)cc(OC)c(C)c1C
inactive: Potency [1] | Potency [2] | Potency [3] | Potency [4]

O=C(O)c1cc(=O)c2c(OCC(O)COc3cccc4oc(C(=O)O)cc(=O)c34)cccc2o1
inactive: Potency [1] | Potency [2] | Potency [3] | Potency [4]

Cc1nnc(NS(=O)(=O)c2ccc(N)cc2)s1
inactive: Potency [1] | Potency [2] | Potency [3] | Potency [4]

O=C(O)CNC(=O)c1ccccc1
inactive: Potency [1] | Potency [2] | Potency [3] | Potency [4]

O=P(O)(O)C(Sc1ccc(Cl)cc1)P(=O)(O)O
inactive: activity change, negative = inhibition [1] -6.9% [at 0.573 µM] | outcome [2] inactive [at 0.573 µM] | outcome [3] inactive [at 0.573 µM] | outcome [4] inactive [at 0.573 µM]

CO[C@@]1(NC(=O)Cc2cccs2)C(=O)N2C(C(=O)O)=C(COC(N)=O)CS[C@@H]21
inactive: Potency [1] | Potency [2] | Potency [3] | Potency [4]

CN(C)CCOC(=O)COc1ccc(Cl)cc1
inactive: Potency [1] | Potency [2] | Potency [3] | Potency [4]

Cc1c(NC(=O)c2cccnc2)c(=O)n(-c2ccccc2)n1C
inactive: Potency [1] | Potency [2] | Potency [3] | Potency [4]

CCN1CCCC1CNC(=O)c1cc(S(=O)(=O)CC)c(N)cc1OC (centres undefined)
inactive: Potency [1] | Potency [2] | Potency [3] | Potency [4]

O=C(O)c1cc(=O)[nH]c(=O)[nH]1
inactive: Potency [1] | Potency [2] | Potency [3] | Potency [4]

Nc1ccc(C(=O)O)cc1
inactive: Potency [1] | Potency [2] | Potency [3] | Potency [4]

CC(=O)SCC(CC(=O)c1ccc(C)cc1)C(=O)O (centres undefined)
inactive: Potency [1] | Potency [2] | Potency [3] | Potency [4]

CC(=O)O[C@@H]1CC2C3CCc4cc(OC(=O)c5ccccc5)ccc4C3CCC2(C)[C@H]1OC(C)=O (some centres undefined)
inactive: Potency [1] | Potency [2] | Potency [3] | Potency [4]

CCCC(O)C(CC)CO (centres undefined)
inactive: Potency [1] | Potency [2] | Potency [3] | Potency [4]

CC(=O)N=c1sc(S(N)(=O)=O)nn1C
inactive: Potency [1] | Potency [2] | Potency [3] | Potency [4]

CCCc1nn(C)c2c(=O)[nH]c(-c3cc(S(=O)(=O)N4CCN(C)CC4)ccc3OCC)nc12
inactive: Potency [1] | Potency [2] | Potency [3] | Potency [4]

COc1ccc2[nH]cc(CCNC(C)=O)c2c1
inactive: Potency [1] | Potency [2] | Potency [3] | Potency [4]

Reference: PubChem BioAssay (NCATS)
